# JMJD2A Tudor = qHTS Assay for Inhibitors of JMJD2A-Tudor Domain | AlphaScreen JMJD2A-Tudor / H3K4me3 peptide binding | AID 504339, 2011 | 390,000 compounds, 4.4% hits | Potency, µM (highest dose often 114 µM), without a hit: at the top dose activity change, negative = inhibition, usual class: inhibitors | Lysine-specific demethylase 4A (Homo sapiens), O75164; also: potency is read from the fitted curve at half-maximal effect; % is scaled to controls: 0 for no effect and ±100 for the full control effect; nearly all actives have a fitted effect of over 50% in size
# G9a block = qHTS Assay for Inhibitors of Histone Lysine Methyltransferase G9a; 350,000 compounds, 8.8% hits; Histone-lysine N-methyltransferase EHMT2 (Homo sapiens), Q96KQ7; G9a H3K9 monomethylation, AlphaScreen, 2 h; Potency, µM (top dose mostly 102 µM), for inactives: at the highest dose activity, negative = inhibition, hits mostly inhibitors; also: potency is read from the fitted curve at half-maximal effect; % is scaled to controls: 0 for no effect and ±100 for the full control effect; nearly all actives have a fitted effect of over 75% in size
#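 G9a (20 nM) was preincubated 15 min with compound, then reacted 2 h at room temperature with 500 nM biotin-H3K9 peptide and 20 µM SAM. Monomethyl-H3K9 detected by AlphaScreen using anti-H3K9me1 antibody.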
# HP1b chromo inh = HTS for Inhibitors of HP1-beta Chromodomain Interactions with Methylated Histone Tails. AlphaScreen HP1-beta / biotin-H3K9me3 peptide binding. Potency, µM (top dose mostly 114 µM), inactives show at the highest dose activity change, negative = inhibition, usual class: inhibitors. 390,000 compounds, 0.56% hits; also: potency is read from the fitted curve at half-maximal effect; nearly all actives have a fitted effect of over 70% in size
#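 Compound inhibition of the preformed complex between 50 nM HP1-beta and 50 nM biotinylated H3K9me3 peptide was read by AlphaScreen. Buffer was PBS pH 7.4 with 0.01% Tween-20. Incubations ran 30 min at room temperature, with 10 ug/mL donor/acceptor beads.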
# PLK1 PBD block = qHTS for Inhibitors of PLK1-PDB (polo-like kinase 1 - polo-box domain): Primary Screen. Potency, µM, for the others: max response, negative = inhibition, hits mostly inhibitors. Serine/threonine-protein kinase PLK1 (Homo sapiens), P53350. Plk1 PBD binding of FITC phosphopeptide, fluorescence polarization. 360,000 compounds, 2.8% hits; also: potency is read from the fitted curve at half-maximal effect; series mostly up to about 57 µM; % is scaled to controls: 0 for no effect and ±100 for the full control effect; nearly all actives have a fitted effect of over 65% in size
# PI5P4Ka inh = qHTS for Inhibitors of phosphatidylinositol 5-phosphate 4-kinase (PI5P4K). Phosphatidylinositol 5-phosphate 4-kinase type-2 alpha (Homo sapiens), P48426. PI5P4Kalpha enzyme, ADP-Glo luminescence, 60 min; hits give low values. 330,000 compounds, 1.2% hits. max response, %; active = max response of -50% or lower; inconclusive = between -30% and -50%; inactive = -30% or higher; also: value at the top dose of about 77 µM; % is scaled to controls: 0 for no effect and ±100 for the full control effect
#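 Quantitative HTS of the MLSMR library against PI5P4Kalpha with substrate. ATP added last at 5 microM final; room temperature, 60 minutes. Remaining ATP depleted, ADP converted and read as luminescence.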
# BAZ2B inh = qHTS Assay for Inhibitors of BAZ2B; AlphaScreen BAZ2B-H3K14Ac peptide displacement; Potency, µM (top dose mostly 114 µM), for inactives: top-dose activity change, negative = inhibition, usual class: inhibitors; 360,000 compounds, 4.4% hits; Bromodomain adjacent to zinc finger domain protein 2B (Homo sapiens), Q9UIF8; also: potency is read from the fitted curve at half-maximal effect; % is scaled to controls: 0 for no effect and ±100 for the full control effect; nearly all actives have a fitted effect of over 60% in size
#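 Protein-peptide AlphaScreen: BAZ2B 50 nM, b-H3K14Ac 50 nM, 1x PBS pH 7.4 + 0.01% Tween-20. Preincubation 30 min RT; cpd 30 min RT (top 110 uM); beads 20 min RT, light-protected.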
# An asterisk follows results filed as active; ? = inconclusive; · = no result shown; [ ] = another dose, or the depositor's remark. In the library only some 12% were active in any assay of this set; here they are far more common. Unless noted, calls follow the shape of the dose curve; as a rule, active = well fitted curve in the direction sought with a large enough effect; inconclusive = small, poorly fitted or top-dose-only effect, or another doubt; inactive = no such curve, though single readings can be large; an effect the other way counts as inactive or inconclusive.
SMILES,JMJD2A Tudor,G9a block,HP1b chromo inh,PLK1 PBD block,PI5P4Ka inh,BAZ2B inh
COc1ccc(C2=N[C@H](c3ccccc3)CO2)cc1,·,21%,·,·,·,·
COc1ccc(N2C(N)=C(C#N)C(c3cc(CN4CCOCC4)cs3)C3=C2CCCC3=O)cc1 (configuration not stated),-26%,-1%[59 µM],45%,·,·,-14%
O=C1CCCC2=C1C(c1cccc(O)c1)C1=C(N2)c2ccccc2C1=O (configuration not stated),-11%,32µM*,4%,-4%,-12,-26%
CCOC(=O)c1ccc(NC(=O)c2c(NC(=O)CCC(=O)O)sc3c2CCCCC3)cc1,-34%,32µM*,?,27µM*,-25,-31%
CC1C(=O)N(Cc2cn(Cc3ccco3)nn2)CCS(=O)(=O)N1Cc1ccc(-c2ccncc2)cc1 (configuration not stated),·,·,·,-4%,-23,·
O=C(c1ccc(=O)oc1)N1CCOCC1,45µM*,22µM*,22µM*,-29%,-3,50µM*
CC1(C)CCC[C@@](C)([C@H]2CC[C@]3(C)[C@@H]2[C@H](O)C[C@@H]2[C@@]4(C)CC[C@H](O)C(C)(C)[C@@H]4[C@@H](O)C[C@]23C)O1,·,15%[59 µM],·,·,·,·
CC(C)c1ccc(CN2CCN(S(=O)(=O)c3ccc(Cl)s3)CC2)cc1,23%,7%[2.33 µM],66%,4%,19,3%
COc1ccc2c(C)cc(C)nc2n1,1%,12%[12.7 µM],44%,-3%,1,1%
Fc1ccc(NCc2ccccc2-c2nnc(-c3ccccc3Cl)o2)cc1Cl,7%,9%[59 µM],47%,·,·,3%
c1ccc(Oc2cccc(Oc3ccccc3)n2)cc1,68%,·,131%,1%,12,·
N#C/C(=C\c1ccc(-c2cccc([N+](=O)[O-])c2)o1)C(=O)Nc1nc(-c2cccs2)cs1,-21%,-11%[59 µM],18%,-10%,-52*,-12%
COc1ccc(OC)c(NC(=O)CN2C(=O)CCc3cc(S(=O)(=O)N4CCCCC4)ccc32)c1,-25%,4%[12.7 µM],24%,·,·,-34%
O=C(N/N=C/c1ccc(N2CCOCC2)o1)c1ccccc1[N+](=O)[O-],?,?,-3%,1%,-16,-1%
Cc1ccc(C(C)C)c(OCCNCc2ccccc2)c1,28µM*,·,27%,-1%,-3,?
Cc1cc(Cl)c2oc(C(=O)N(C)CCc3cnn(C)c3)c(C)c2c1,?,-10%,-1%,24µM*,2,-33%
O=c1c(CCc2ccccc2)nc2cnc(N3CCNCC3)nc2n1Cc1ccc(F)cc1,·,2%[12.7 µM],·,·,·,·
O=C(CCCN1C(=O)/C(=C/c2ccccc2Cl)SC1=S)N1CCOCC1,22µM*,19%,11%,-17%,13,79µM*
Cc1ccc(/C=C2/C(=O)N(c3ccccc3)C(=S)N2C)o1,?,8.9µM*,?,-28%,-23,?
CCCN(CCC)C1=CC(=[N+]2CCCC2)CC(C)(C)C1,?,1.8µM*,-14%,-11%,-12,-13%
COc1ccc2cc(C(=O)N3CCN(c4ccc(F)cc4)CC3)[nH]c2c1,3%,50µM*,21%,-1%,3,-9%
COc1ccc(CC(=O)Nc2sc3c(c2C(N)=O)CCCC3)cc1,-25%,7%,44%,-18%,-25,-3%
CC1(C)CC(=O)C(C(c2ccncc2)C2C(=O)CC(C)(C)CC2=O)C(=O)C1,-8%,50µM*,82%,-9%,2,-31%
CC(=O)c1ccccc1OC(=O)COc1ccc(Cl)cc1C,-19%[11.4 µM],95%,108%,21µM*,-12,33%
CCN(CC)CCn1c2c(c(SCC(=O)Nc3cccc(C(F)(F)F)c3)nc1=O)CCC2,-16%,-19%[59 µM],17%,·,·,-13%
SMILES,JMJD2A Tudor,G9a block,HP1b chromo inh,PLK1 PBD block,PI5P4Ka inh,BAZ2B inh
O=C(N/N=C/c1ccccc1O)NC12CC3CC(CC(C3)C1)C2,-15%,57%,5%[57 µM],-2%,17,-4%
C[C@@H]1CCCCO[C@@H](CN(C)C(=O)CCCN(C)C)[C@@H](C)CN([C@H](C)CO)C(=O)c2cc(NC(=O)CCC(F)(F)F)ccc2O1,·,·,·,-13%,8,·
CCCCCSc1nc2c(c(=O)[nH]c(=O)n2C)n1C,-25%,2%,21%,-3%,-2,-4%
COc1ccccc1Nc1nc(N)nc(CN2CCN(Cc3ccc4c(c3)OCO4)CC2)n1,-18%,17%[12.7 µM],21%,7%,3,?
O=c1cc(CN2CCN(S(=O)(=O)c3ccccc3[N+](=O)[O-])CC2)nc2sccn12,-7%,40µM*,45%,-7%,2,·
CCCc1ccc(C2C3=C(CC(C)(C)CC3=O)NC3=C2C(=O)c2ccccc23)cc1 (configuration not stated),?,35µM*,-37%,-13%,·,25µM*
Cc1cc(C)cc(C(=O)NCC(=O)OCC(=O)Nc2cccnc2Cl)c1,10µM*,5%,-18%,-13%,-8,3%
COc1ccc(-c2nc(-c3ccccc3)c(-c3ccc(O)cc3)[nH]2)cc1,28µM*,?,?,·,·,35µM*
O=C(Nc1ccccc1OC(F)F)c1ccc(S(=O)(=O)N2CCCC2)cc1,5%,18%[59 µM],18%,1%,-2,-5%
N#Cc1nc(-c2cccs2)oc1NCC1CCCO1 (configuration not stated),-14%,21%[12.7 µM],22%,2%,·,1%
CCCN(CCC)CCOc1cc(C)ccc1C(C)C,3.2µM*,18µM*,?,4%,14,?
Cc1cc(N2CCOCC2)nc2ccc(NC(=S)NC(C)C)cc12,-1%,71µM*,27%,-10%,0,-11%
O=C(Nc1ccccc1OC(F)F)c1cccc(S(=O)(=O)N2CCCC2)c1,?,-3%,22%,17µM*,-19,?
CCOc1ccc(/C=N/NC(=O)C(C)N(c2ccc(OC)cc2)S(C)(=O)=O)cc1 (configuration not stated),-16%,12%[59 µM],13%,-6%,·,0%
CCOC(=O)C(CC)Sc1ccc2nnc(-c3ccc(F)cc3)n2n1 (configuration not stated),1%[57.1 µM],·,25%[57 µM],·,·,·
CCSc1nnc(NC(=O)CCN2C(=O)C3CCCCC3C2=O)s1 (configuration not stated),-8%,17%[12.7 µM],50%,0%,0,-2%

# Screens from PubChem.
